According to paper PMC7862700, “An all-to-all approach to the identification of sequence-specific readers for epigenetic DNA modifications on cytosine”:

What was measured:
Assay in all cases: DAPPL (digital affinity profiling via proximity ligation, sequencing); 10 mM Tris-HCl pH 7.5, 50 mM NaCl, 1 mM DTT, 4% glycerol, room temperature, 30 min; GST-TFs on glutathione beads, 16-mer random dsDNA library, 0.1% formaldehyde crosslink after washing; high values mean tight binding
FEV = biological target: T1, FEV (Homo sapiens, UniProt Q99581 1-238); settings: protein: recombinant; tags: N-terminal GST; dsDNA, one strand shown
T1 sequence: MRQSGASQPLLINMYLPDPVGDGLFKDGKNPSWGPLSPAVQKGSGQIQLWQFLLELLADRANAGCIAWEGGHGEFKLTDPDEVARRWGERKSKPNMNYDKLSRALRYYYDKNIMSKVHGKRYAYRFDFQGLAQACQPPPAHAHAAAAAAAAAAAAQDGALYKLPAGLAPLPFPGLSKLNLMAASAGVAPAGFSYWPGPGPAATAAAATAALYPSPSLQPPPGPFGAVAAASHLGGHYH
How it was run: (§1)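 GST fusions of human transcription factors were expressed in yeast and captured with glutathione beads. Once given DNA barcodes and pooled alongside a tag-only sample, they were incubated for 30 min at room temperature with 200 nmole of a random double-stranded 16-mer DNA library in Tris/NaCl/DTT/glycerol buffer, then washed, crosslinked (0.1% formaldehyde), proximity-ligated, PCR-amplified and sequenced on an Illumina NextSeq500. The binding signal of each hexamer is its read frequency for a factor divided by its frequency for the tag-only sample.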

ETV5 = ETV5 (Homo sapiens, UniProt P41161 1-510); settings: protein: recombinant; tags: N-terminal GST; dsDNA, one strand shown
ETV5, sequence (P41161 whole entry): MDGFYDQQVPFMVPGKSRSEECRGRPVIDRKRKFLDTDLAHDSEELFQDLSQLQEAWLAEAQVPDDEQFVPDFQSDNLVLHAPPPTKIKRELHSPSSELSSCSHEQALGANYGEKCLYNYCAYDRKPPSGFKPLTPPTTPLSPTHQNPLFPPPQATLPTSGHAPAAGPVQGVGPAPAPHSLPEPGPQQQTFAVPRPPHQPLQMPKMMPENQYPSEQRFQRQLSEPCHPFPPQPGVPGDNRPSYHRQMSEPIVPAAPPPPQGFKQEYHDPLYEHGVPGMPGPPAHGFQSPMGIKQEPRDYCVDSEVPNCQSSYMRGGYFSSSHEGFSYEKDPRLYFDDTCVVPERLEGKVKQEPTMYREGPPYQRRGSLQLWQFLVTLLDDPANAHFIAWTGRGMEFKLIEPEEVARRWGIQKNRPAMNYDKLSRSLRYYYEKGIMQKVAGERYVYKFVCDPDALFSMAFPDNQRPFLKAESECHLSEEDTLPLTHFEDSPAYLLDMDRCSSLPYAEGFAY
How it was run: as §1

HSF1 = HSF1 (Homo sapiens, UniProt Q00613 1-529); settings: protein: recombinant; tags: N-terminal GST; chain copies: 3; dsDNA, one strand shown
HSF1, sequence (Q00613 whole entry): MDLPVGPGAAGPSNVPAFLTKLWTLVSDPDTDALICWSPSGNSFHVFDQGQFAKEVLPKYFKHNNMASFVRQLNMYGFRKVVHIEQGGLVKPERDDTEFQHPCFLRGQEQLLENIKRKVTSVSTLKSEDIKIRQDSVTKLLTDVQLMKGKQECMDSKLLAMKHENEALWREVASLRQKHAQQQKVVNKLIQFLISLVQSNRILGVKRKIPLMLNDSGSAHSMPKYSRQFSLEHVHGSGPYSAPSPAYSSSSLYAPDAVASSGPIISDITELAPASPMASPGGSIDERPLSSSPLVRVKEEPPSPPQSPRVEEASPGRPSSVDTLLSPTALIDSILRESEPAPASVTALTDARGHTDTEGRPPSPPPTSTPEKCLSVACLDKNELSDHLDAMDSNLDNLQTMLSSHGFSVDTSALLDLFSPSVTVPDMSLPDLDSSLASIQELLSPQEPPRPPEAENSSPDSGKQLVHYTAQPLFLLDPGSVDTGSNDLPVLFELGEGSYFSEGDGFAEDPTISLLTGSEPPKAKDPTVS
How it was run: as §1

SPIC = biological target: T2, SPIC (Homo sapiens, UniProt Q8N5J4 1-248); settings: protein: recombinant; tags: N-terminal GST; dsDNA, one strand shown
T2 sequence: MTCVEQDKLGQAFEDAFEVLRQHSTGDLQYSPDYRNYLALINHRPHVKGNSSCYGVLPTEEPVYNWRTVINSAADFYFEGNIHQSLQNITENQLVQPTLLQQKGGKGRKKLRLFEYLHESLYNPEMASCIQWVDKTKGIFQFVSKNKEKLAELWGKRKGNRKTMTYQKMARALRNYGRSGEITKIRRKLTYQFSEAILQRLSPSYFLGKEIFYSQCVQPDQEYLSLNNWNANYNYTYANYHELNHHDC
How it was run: as §1

ELF4 = ELF4 (Homo sapiens, UniProt Q99607 1-663); settings: protein: recombinant; tags: N-terminal GST; dsDNA, one strand shown
ELF4, sequence (Q99607 whole entry): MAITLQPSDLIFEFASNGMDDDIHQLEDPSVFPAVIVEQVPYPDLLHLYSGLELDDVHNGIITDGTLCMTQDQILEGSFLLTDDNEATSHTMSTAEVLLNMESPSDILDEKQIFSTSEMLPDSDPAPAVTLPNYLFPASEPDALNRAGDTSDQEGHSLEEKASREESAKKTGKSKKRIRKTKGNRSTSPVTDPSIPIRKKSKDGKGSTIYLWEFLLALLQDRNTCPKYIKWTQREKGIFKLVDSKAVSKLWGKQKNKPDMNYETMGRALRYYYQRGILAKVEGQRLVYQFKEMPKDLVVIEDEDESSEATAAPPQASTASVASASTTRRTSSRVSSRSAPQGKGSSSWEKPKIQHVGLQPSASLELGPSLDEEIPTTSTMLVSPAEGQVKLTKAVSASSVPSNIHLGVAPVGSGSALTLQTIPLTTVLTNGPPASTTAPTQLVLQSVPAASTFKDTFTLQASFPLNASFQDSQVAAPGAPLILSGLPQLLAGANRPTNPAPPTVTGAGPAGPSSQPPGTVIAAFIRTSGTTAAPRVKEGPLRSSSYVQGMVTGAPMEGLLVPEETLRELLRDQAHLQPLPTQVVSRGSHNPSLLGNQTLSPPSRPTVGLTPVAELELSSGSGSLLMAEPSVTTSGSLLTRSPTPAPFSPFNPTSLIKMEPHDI
How it was run: as §1

ELK4 = biological target: T3, ELK4 (Homo sapiens, UniProt P28324-2 1-405); settings: protein: recombinant; tags: N-terminal GST; dsDNA, one strand shown
T3 sequence: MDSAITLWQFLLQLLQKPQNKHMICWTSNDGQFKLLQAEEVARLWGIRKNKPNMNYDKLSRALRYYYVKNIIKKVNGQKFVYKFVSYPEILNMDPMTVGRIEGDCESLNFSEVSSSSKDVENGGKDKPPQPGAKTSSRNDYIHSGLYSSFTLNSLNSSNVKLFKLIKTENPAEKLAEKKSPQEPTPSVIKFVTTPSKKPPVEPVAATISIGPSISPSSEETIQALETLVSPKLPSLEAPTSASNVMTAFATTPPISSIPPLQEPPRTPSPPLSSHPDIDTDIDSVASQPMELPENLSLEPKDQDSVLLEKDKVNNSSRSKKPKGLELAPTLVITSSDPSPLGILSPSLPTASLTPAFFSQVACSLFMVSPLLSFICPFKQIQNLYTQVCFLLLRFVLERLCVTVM
How it was run: as §1

ETV2 = biological target: T4, ETV2 (Homo sapiens, UniProt O00321 1-342); settings: protein: recombinant; tags: N-terminal GST; dsDNA, one strand shown
T4 sequence: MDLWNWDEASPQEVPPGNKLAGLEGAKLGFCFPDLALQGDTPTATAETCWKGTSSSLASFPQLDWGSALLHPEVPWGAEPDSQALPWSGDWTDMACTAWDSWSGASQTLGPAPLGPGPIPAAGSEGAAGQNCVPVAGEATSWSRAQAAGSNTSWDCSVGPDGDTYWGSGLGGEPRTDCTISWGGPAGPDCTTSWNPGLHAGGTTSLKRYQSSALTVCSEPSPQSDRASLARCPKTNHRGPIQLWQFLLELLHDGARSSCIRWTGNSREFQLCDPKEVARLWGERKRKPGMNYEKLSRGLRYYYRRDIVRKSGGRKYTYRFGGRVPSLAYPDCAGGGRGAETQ
How it was run: as §1

ELF3 = biological target: T5, ELF3 (Homo sapiens, UniProt P78545 1-371); settings: protein: recombinant; tags: N-terminal GST; dsDNA, one strand shown
T5 sequence: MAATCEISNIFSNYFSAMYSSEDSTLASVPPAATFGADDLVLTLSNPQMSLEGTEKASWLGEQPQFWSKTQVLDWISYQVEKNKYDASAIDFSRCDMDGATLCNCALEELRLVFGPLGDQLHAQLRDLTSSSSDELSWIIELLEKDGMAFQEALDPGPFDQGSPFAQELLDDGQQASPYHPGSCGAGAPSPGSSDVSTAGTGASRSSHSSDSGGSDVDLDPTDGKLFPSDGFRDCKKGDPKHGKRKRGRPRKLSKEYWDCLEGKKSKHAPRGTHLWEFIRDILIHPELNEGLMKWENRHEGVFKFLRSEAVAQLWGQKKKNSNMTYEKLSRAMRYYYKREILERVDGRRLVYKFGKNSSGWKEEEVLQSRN
How it was run: as §1

CRX = CRX (Homo sapiens, UniProt O43186 1-299); settings: protein: recombinant; tags: N-terminal GST; dsDNA, one strand shown
CRX, sequence (O43186 whole entry): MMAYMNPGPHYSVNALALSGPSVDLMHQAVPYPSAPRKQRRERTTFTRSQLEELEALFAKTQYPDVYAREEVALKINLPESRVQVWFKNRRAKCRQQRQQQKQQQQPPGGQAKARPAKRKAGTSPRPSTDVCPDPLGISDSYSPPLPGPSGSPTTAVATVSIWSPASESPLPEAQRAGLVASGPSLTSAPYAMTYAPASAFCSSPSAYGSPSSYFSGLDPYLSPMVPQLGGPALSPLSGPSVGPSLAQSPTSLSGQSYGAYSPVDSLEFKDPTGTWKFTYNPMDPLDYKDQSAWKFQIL
How it was run: as §1

ETV1 = ETV1 (Homo sapiens, UniProt P50549 1-477); settings: protein: recombinant; tags: N-terminal GST; dsDNA, one strand shown
ETV1, sequence (P50549 whole entry): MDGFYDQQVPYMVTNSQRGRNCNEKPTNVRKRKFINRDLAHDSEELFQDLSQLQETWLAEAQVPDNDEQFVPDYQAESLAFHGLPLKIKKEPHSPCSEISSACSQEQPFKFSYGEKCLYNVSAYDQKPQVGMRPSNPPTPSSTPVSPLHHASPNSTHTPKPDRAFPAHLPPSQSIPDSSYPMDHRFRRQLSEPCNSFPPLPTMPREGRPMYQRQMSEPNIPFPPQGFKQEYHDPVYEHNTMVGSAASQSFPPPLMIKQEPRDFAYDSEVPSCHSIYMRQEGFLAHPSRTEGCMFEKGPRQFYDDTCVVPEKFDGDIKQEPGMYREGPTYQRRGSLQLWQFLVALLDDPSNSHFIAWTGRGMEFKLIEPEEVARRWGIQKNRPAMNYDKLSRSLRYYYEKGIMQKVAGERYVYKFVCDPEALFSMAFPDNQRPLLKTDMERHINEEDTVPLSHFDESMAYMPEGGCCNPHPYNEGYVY
How it was run: as §1

ERF = biological target: T6, ERF (Homo sapiens, UniProt P50548 1-548); settings: protein: recombinant; tags: N-terminal GST; dsDNA, one strand shown
T6 sequence: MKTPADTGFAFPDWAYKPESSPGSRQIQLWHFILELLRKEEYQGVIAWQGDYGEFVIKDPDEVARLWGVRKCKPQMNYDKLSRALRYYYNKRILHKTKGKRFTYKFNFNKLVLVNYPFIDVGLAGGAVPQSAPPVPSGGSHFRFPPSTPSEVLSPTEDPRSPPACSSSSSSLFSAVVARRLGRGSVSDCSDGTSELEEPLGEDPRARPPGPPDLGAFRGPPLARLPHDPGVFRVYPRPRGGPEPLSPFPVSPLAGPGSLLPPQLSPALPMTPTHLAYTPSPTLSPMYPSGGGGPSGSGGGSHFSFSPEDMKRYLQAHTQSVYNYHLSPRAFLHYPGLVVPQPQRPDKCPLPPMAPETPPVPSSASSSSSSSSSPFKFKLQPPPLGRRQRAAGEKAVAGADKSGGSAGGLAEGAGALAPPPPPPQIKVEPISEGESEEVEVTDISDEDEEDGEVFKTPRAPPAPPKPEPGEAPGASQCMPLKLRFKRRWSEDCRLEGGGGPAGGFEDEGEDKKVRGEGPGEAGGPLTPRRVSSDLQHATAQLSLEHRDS
How it was run: as §1

ETV3L = biological target: T7, ETV3L (Homo sapiens, UniProt Q6ZN32 1-361); settings: protein: recombinant; tags: N-terminal GST; dsDNA, one strand shown
T7 sequence: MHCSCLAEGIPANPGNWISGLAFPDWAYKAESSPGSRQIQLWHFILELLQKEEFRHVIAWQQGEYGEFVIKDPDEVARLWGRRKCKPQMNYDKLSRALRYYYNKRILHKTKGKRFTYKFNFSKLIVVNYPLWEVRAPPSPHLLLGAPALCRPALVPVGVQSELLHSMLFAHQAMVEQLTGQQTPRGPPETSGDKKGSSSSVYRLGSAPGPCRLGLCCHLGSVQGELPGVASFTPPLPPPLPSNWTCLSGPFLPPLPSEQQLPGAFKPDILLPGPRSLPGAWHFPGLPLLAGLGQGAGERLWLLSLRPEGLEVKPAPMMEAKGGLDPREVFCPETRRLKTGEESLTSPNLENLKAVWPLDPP
How it was run: as §1

ETS2 = biological target: T8, ETS2 (Homo sapiens, UniProt P15036 1-469); settings: protein: recombinant; tags: N-terminal GST; dsDNA, one strand shown
T8 sequence: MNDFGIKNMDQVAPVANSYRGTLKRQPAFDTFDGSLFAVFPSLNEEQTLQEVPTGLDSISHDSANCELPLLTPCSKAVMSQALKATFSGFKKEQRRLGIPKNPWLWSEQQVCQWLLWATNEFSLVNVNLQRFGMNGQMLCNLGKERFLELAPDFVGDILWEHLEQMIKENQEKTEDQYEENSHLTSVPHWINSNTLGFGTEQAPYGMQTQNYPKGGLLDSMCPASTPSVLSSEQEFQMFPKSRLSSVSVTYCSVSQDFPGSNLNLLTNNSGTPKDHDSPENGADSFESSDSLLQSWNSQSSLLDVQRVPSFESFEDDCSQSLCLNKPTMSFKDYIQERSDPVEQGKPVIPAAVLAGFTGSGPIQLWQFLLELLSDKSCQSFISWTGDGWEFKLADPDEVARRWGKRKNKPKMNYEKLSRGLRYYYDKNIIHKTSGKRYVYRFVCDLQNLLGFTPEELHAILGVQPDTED
How it was run: as §1

SPDEF = biological target: T9, SPDEF (Homo sapiens, UniProt O95238 1-335); settings: protein: recombinant; tags: N-terminal GST; dsDNA, one strand shown
T9 sequence: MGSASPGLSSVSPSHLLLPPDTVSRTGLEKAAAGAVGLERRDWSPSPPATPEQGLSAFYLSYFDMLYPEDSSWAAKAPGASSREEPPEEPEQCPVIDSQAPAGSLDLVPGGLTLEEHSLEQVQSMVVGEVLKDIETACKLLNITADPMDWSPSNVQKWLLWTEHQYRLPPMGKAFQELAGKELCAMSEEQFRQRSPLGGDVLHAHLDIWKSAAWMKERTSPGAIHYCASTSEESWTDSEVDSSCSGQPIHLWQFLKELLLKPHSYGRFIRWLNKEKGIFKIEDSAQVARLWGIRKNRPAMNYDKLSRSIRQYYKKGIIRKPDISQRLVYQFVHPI
How it was run: as §1

ETV7 = biological target: T10, ETV7 (Homo sapiens, UniProt Q9Y603 1-341); settings: protein: recombinant; tags: N-terminal GST; dsDNA, one strand shown
T10 sequence: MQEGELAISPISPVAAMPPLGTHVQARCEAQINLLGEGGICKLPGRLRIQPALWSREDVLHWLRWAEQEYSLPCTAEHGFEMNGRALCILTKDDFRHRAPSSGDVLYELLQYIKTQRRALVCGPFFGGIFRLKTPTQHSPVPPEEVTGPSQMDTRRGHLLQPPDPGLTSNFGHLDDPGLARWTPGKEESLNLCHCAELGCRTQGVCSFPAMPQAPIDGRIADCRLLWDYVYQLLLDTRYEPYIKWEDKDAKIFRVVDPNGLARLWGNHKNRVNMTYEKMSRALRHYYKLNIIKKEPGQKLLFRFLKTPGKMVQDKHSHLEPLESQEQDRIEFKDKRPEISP
How it was run: as §1

ELF5 = biological target: T11, ELF5 (Homo sapiens, UniProt Q9UKW6-2 1-255); settings: protein: recombinant; tags: N-terminal GST; dsDNA, one strand shown
T11 sequence: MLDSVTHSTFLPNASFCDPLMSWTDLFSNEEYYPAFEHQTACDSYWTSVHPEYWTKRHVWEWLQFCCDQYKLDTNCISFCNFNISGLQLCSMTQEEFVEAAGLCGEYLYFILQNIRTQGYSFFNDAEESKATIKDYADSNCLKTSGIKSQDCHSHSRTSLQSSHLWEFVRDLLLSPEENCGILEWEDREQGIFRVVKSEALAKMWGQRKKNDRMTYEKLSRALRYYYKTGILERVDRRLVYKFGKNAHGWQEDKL
How it was run: as §1

ETV3 = biological target: T12, ETV3 (Homo sapiens, UniProt P41162-2 1-143); settings: protein: recombinant; tags: N-terminal GST; dsDNA, one strand shown
T12 sequence: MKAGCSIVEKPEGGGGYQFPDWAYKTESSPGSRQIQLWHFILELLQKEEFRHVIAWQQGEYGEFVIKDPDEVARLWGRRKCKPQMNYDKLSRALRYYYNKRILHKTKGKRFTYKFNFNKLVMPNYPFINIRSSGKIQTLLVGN
How it was run: as §1

ETV6 = ETV6 (Homo sapiens, UniProt P41212 1-452); settings: protein: recombinant; tags: N-terminal GST; dsDNA, one strand shown
ETV6, sequence (P41212 whole entry): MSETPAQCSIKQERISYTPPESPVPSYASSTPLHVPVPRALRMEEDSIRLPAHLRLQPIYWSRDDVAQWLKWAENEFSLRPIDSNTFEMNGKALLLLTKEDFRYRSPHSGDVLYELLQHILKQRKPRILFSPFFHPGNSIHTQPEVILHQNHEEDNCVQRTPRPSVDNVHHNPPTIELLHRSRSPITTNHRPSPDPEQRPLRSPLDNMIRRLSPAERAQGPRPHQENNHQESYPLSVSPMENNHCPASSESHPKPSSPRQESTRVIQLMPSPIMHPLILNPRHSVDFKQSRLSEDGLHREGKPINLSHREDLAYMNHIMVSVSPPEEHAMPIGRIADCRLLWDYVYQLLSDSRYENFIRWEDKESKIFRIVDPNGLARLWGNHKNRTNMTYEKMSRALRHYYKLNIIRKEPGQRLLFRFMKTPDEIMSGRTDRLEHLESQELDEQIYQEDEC
How it was run: as §1

AATGCT
binding signal (FEV): 1.2 fold enrichment (6-mer frequency, TF over GST control) | binding signal (ETV5): 1.27 fold enrichment (6-mer frequency, TF over GST control) | binding signal (HSF1): 1.29 fold enrichment (6-mer frequency, TF over GST control) | binding signal (SPIC): 1.24 fold enrichment (6-mer frequency, TF over GST control) | binding signal (ELF4): 1.25 fold enrichment (6-mer frequency, TF over GST control) | binding signal (ELK4): 1.3 fold enrichment (6-mer frequency, TF over GST control) | binding signal (ETV2): 1.3 fold enrichment (6-mer frequency, TF over GST control) | binding signal (ELF3): 1.21 fold enrichment (6-mer frequency, TF over GST control) | binding signal (CRX): 1.26 fold enrichment (6-mer frequency, TF over GST control) | binding signal (ETV1): 1.24 fold enrichment (6-mer frequency, TF over GST control) | binding signal (ERF): 1.16 fold enrichment (6-mer frequency, TF over GST control) | binding signal (ETV3L): 1.15 fold enrichment (6-mer frequency, TF over GST control) | binding signal (ETS2): 1.2 fold enrichment (6-mer frequency, TF over GST control) | binding signal (SPDEF): 1.11 fold enrichment (6-mer frequency, TF over GST control) | binding signal (ETV7): 1.1 fold enrichment (6-mer frequency, TF over GST control) | binding signal (ELF5): 1.24 fold enrichment (6-mer frequency, TF over GST control) | binding signal (ETV3): 1.14 fold enrichment (6-mer frequency, TF over GST control) | binding signal (ETV6): 1.32 fold enrichment (6-mer frequency, TF over GST control)
